Experimental findings from PubChem BioAssay (NCATS) are described below.

Records with an inconclusive call do not appear. Entries that show only a call come without a potency. Activity calls are given as the source filed them. Calls come from the whole dose curve; as a rule, active = well fitted curve in the direction sought with a large enough effect; inconclusive = small, poorly fitted or top-dose-only effect, or another doubt; inactive = no such curve, though single readings can be large; an effect the other way counts as inactive or inconclusive.

Sequence of Cytochrome P450 2D6 (Homo sapiens) (P10635 whole entry, looked up): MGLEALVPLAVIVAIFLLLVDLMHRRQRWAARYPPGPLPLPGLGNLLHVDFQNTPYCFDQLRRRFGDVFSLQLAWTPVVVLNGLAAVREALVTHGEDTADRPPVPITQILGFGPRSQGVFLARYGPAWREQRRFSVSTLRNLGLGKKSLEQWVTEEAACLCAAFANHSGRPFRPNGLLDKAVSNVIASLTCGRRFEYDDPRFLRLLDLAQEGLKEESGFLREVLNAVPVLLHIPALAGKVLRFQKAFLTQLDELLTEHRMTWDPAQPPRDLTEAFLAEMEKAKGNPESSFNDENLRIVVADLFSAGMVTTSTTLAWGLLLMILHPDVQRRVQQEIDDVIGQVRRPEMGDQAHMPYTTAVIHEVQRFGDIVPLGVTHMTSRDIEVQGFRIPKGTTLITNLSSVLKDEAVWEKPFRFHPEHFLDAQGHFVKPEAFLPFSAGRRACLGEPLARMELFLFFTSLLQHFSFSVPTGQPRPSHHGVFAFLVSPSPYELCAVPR

For one assay, the target named is Cytochrome P450 2D6 (Homo sapiens) (UniProt P10635). Nature of the assay: qHTS Assay for Inhibitors and Substrates of Cytochrome P450 2D6 (AID 891). Note: potency is the fitted concentration of half-maximal effect; nearly all actives have a fitted effect of over 60% in size. As to conditions: recombinant CYP2D6, luciferin-ME EGE luminescence; series mostly up to 57.1 µM. Put shortly:
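Human CYP2D6 (5 nM) with 30 uM Luciferin-ME EGE (at Km) in 100 mM KPO4, compound preincubated 10 min, then NADPH regeneration system for 60 min at room temperature. Luciferin read by luminescence; normalized to 1.43 uM quinidine.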
In the case of `C=CCN1C[C@H](C)N([C@H](c2ccc(C(=O)N(CC)CC)cc2)c2cccc(OC)c2)C[C@H]1C`, the Potency is 1.58 µM (active).

As to `COc1c2c(cc3c1OCO3)CCN(C)C2`, the Potency is 3.98 µM (active). In the case of `COc1ccc2c(c1)C13CCCC[C@@H]1C(C2)N(C)CC3` (some centres not stated), the Potency was 3.98 µM (active).

System in the next assay: not listed separately
The assay is described as follows: Confirmation and Secondary Assay for Modulators of Hemoglobin Beta Chain Splicing at IVS2 654 locus (AID 910).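 Note: HeLa cells stably carrying EGFP split by mutant beta-globin IVS2-654 intron.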 Particulars: HeLa EGFP-654 splicing reporter, GFP fluorescence, 48 h; series mostly up to 46.1 µM. Summed up:
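HeLa cells stably expressing EGFP interrupted by β-globin IVS2-654 intron, seeded overnight in Opti-MEM/2% FCS, then treated 2 days at 37 °C. Restored splicing read as total peak GFP intensity per well by laser scanning cytometry (488 nm excitation, 500–520 nm emission); 500 nM antisense PNA as control.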
On to `CCC1(CC)C(=O)C=CNC1=O`, for which the molecule was called inactive.

As to `CC(C)(C)NCC(O)c1ccccc1Cl` (configuration not stated), the molecule was classed as inactive. Still for that read-out and setting: for `O=c1oc2ccccc2c(O)c1Cc1c(O)c2ccccc2oc1=O` the value was “inactive”; for `c1ccc2c(c1)sc1ccccc12`, “inactive”; for `CNC(C)(C)Cc1ccccc1`, “inactive”. With `CC(NC(C)(C)C)C(=O)c1cccc(Cl)c1` (configuration not stated), the call was inactive.

As to `NC(=O)c1cc([N+](=O)[O-])cc([N+](=O)[O-])c1`, the call was inactive.

On to `CC(C)N(CCC(C(N)=O)(c1ccccc1)c1ccccn1)C(C)C` (configuration not stated), for which the molecule was classed as inactive. For `CCC1(c2ccc(N)cc2)CCC(=O)NC1=O` (configuration not stated), the call was inactive.

For `O=C1c2ccccc2C(=O)c2ccccc21`, the molecule was classed as inactive.

Regarding `NC(=O)CS(=O)C(c1ccccc1)c1ccccc1` (configuration not stated), the molecule was called inactive.

In the case of `CCOP(=S)(OCC)Oc1ccc2c(C)c(Cl)c(=O)oc2c1`, the result was inactive.

System in another assay: not listed separately
Nature of the assay: Confirmation and Secondary Assay for Modulators of Hemoglobin Beta Chain Splicing at IVS2 705 locus (AID 930).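 Note: HeLa cells stably expressing the EGFP-705 splicing reporter; GFP fluorescence per well restored by corrected splicing of the IVS2-705 intron in EGFP.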 As to conditions: HeLa EGFP-705 splicing reporter, GFP fluorescence, 48 h; series mostly up to 46.1 µM. Put shortly:
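HeLa EGFP-705 reporter; 500 cells/well, o/n 37C 5% CO2; cpd 2 d; 488 ex/500-520 em laser scan; total peak GFP intensity/well. Ref: 500 nM […] antisense PNA.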
On to `CCC1(CC)C(=O)C=CNC1=O`, for which the molecule was classed as inactive. Take `CC(C)(C)NCC(O)c1ccccc1Cl` (configuration not stated): the result was inactive. Turning to `O=c1oc2ccccc2c(O)c1Cc1c(O)c2ccccc2oc1=O`, the result was inactive. For `c1ccc2c(c1)sc1ccccc12`, the molecule was classed as inactive. On to `CNC(C)(C)Cc1ccccc1`, for which the result was inactive.

`CC(NC(C)(C)C)C(=O)c1cccc(Cl)c1` (configuration not stated): the outcome was inactive. Still for that read-out and setting: for `NC(=O)c1cc([N+](=O)[O-])cc([N+](=O)[O-])c1` the value was “inactive”; for `CC(C)N(CCC(C(N)=O)(c1ccccc1)c1ccccn1)C(C)C` (configuration not stated), “inactive”. As to `CCC1(c2ccc(N)cc2)CCC(=O)NC1=O` (configuration not stated), the result was inactive. On the same count and under the same terms, for `O=C1c2ccccc2C(=O)c2ccccc21` the value was “inactive”.

Turning to `NC(=O)CS(=O)C(c1ccccc1)c1ccccc1` (configuration not stated), the molecule was classed as inactive. Regarding `CCOP(=S)(OCC)Oc1ccc2c(C)c(Cl)c(=O)oc2c1`, the molecule was called inactive.
